# Assay outcomes (PubChem)
# EBV LMP1 NFkB: EBV LMP1-driven NF-kappaB luciferase reporter inhibitors, primary screen, cell-based, luminescence, single point; LMP1-induced NF-kappaB luciferase reporter cells; inhibition, % at 12.5 µM; actives 0.69% (n = 350,000); in the data active = inhibition above about 41%;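 also: 0% = neutral control wells and 100% = reference inhibitor control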
# TROY NFkB inh: inhibitors of TROY-driven NF-kB signaling, primary screen, Q293 LMP1-TROYcd cells, NF-kB luciferase, uHTS; Q293 LMP1-TROYcd NF-kB luciferase reporter, 4 h; inhibition, % at 10 µM; actives 0.98% (n = 360,000); AID 1347056, 2019;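 active = compounds whose plate-normalised and pattern-corrected inhibition of the luciferase reporter signal at the single screening dose is 50% or more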
# TRPM1 prom inh: inhibitors of MITF-dependent TRPM1 promoter reporter, primary screen, cell-based, SK-MEL-5, single point, luciferase. SK-MEL-5 TRPM1 promoter luciferase, 24 h. inhibition, % at 12.5 µM. actives 0.83% (n = 330,000);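 active = mean inhibition across replicates of 60% or more, whatever share of single replicates reaches that level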
# Peg3 promoter: Peg3 promoter-driven luciferase inhibitors, primary screen, cell-based, HeLa, luciferase luminescence; HeLa PEG-Prom luciferase reporter, overnight; inhibition, % at 20 µM; actives 1.7% (n = 360,000); AID 588405, 2011;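 active = inhibition of at least 50% at 20 µM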
# TWEAK-Fn14 inh: inhibitors of TWEAK-Fn14 signaling, primary screen, luciferase reporter cells, uHTS; TWEAK-stimulated Fn14 reporter cells, luciferase luminescence, 8 h; inhibition, % at 10 µM; actives 2% (n = 360,000); in the data active = inhibition above about 50%
# Shn3 3UTR inh: reduction of Shn3 3'UTR firefly luciferase signal, primary screen, Schnurri-3 inhibitor project, cell-based, Clone20 osteoblasts, set 2; inhibition, % at 12.5 µM; actives 0.52% (n = 360,000); Clone20 osteoblast Shn3 3'UTR firefly luciferase, 24 h;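 active = mean inhibition of at least 75% with every replicate also reaching 75%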;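 also: 0% = median of neutral control wells and 100% = pilot-screen positive control compound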
# The depositor's hits bear a star; ? = inconclusive; . = not tested or not shown. Shown are actives, neighbours in structure and some others; about 4.1% of the full set was active somewhere.
SMILES,EBV LMP1 NFkB,TROY NFkB inh,TRPM1 prom inh,Peg3 promoter,TWEAK-Fn14 inh,Shn3 3UTR inh
COc1cccc(CN2C(=O)C(C)N(C(=O)c3c(F)cccc3F)c3ccccc32)c1 (stereo not drawn),18.1,38.0,7.4,36.3,74.5*,78.9
COc1ccc(S(=O)(=O)N2CCOCC2)cc1NC(=O)CCNC(=O)c1ccc([N+](=O)[O-])cc1,-45.9,-3.6,-6.5,11.9,-8.9,-8.8
CN1CCC(NCCC(c2ccc(F)cc2)c2ccc(Cl)cc2)CC1 (stereo not drawn),-63.4,-54.0,80.1*,93.7*,-51.0,-15.1
O=C1C(C=NCc2ccncc2)=C(O)c2ccccc21,0.6,-2.2,3.4,-33.8,21.5,15.9
Cc1cc(C)nc(/N=C(\N)Nc2ccc(OCCC(C)C)cc2)n1,16.1,27.6,65.1*,106.6*,-12.3,63.6
CC1(C(=O)Nc2ccc3nc[nH]c3c2)CCN1C(=O)C/C=C/c1ccccc1 (stereo not drawn),.,-1.8,.,-3.3,1.2,3.6
CCC1(c2ccc(F)cc2)NC(=O)N(CC(=O)N2CCN(C(=O)c3cccs3)CC2)C1=O (stereo not drawn),-2.1,-1.4,21.3,-9.2,2.2,-11.9
COc1cc(/C=C2\SC(=O)N(CC(=O)Nc3ccccc3F)C2=O)cc(Cl)c1O,6.7,54.0*,9.0,21.1,18.0,10.2
Cc1ccc(CS(=O)(=O)c2ncc(Cl)c(C(=O)Nc3nnc(C(C)C)s3)n2)cc1,39.0,60.4*,79.2*,109.7*,99.8*,94.9*
Cc1ccc(C)c2sc(N3CCN(C(=O)c4ccc([N+](=O)[O-])o4)CC3)nc12,-89.2,13.3,48.0,18.6,0.4,46.2
Fc1ccccc1-c1nc(NC2CCCC2)c2ccccc2n1,-3.0,11.7,-0.9,13.0,36.0,16.4
CCOc1ccc(S(=O)(=O)NCCC(=O)NC2CCC(C)CC2)cc1 (stereo not drawn),-1.3,3.4,14.9,2.5,-10.2,9.4
Cc1ccc(S(=O)(=O)N2CCC(C(=O)Nc3ccc(N4CCOCC4)cc3)CC2)cc1C,-1.9,-9.1,7.8,3.6,-4.5,10.2
CC(=O)Nc1ccc(NC(=O)COC(=O)Cc2c[nH]c3ccccc23)cc1,-2.1,7.2,8.2,-9.7,-22.2,-47.8
COc1ccc(/C=N/Nc2nc3ccccc3[nH]2)c(OC)c1OC,27.2,73.4*,-9.8,-155.7,77.9*,-20.5
O=c1c2c3nc4ccccc4nc3n(-c3ccc4c(c3)OCCO4)c2ncn1C1CCCC1,-4.9,6.7,82.3*,58.7*,-8.9,8.9
O=C(Nc1ccc2c(c1)OCCO2)C(c1cc2ccccc2o1)N1CCN(c2ccc(C(F)(F)F)cn2)CC1 (stereo not drawn),.,85.7*,.,-21.3,88.3*,-11.0
Cc1[nH]c(=O)c(C#N)cc1-c1csc(-c2ccccc2)n1,12.1,-4.0,30.8,59.8*,-12.1,8.3
c1coc(-c2ccc3nncn3c2)c1,.,-1.8,.,-10.3,19.8,9.8
CCOc1cc(/C=C2\CN(C)C/C(=C\c3ccc(O)c(OCC)c3)C2=O)ccc1O,-109.4,28.2,102.5*,102.8*,103.5*,96.1*
COc1cccc(-n2nnnc2SCC(=O)NC2CCCCC2)c1,5.5,-10.0,1.8,-0.2,-0.5,-5.1
Cc1ccccc1/C=N/Nc1nc2ccccc2[nH]1,-15.9,-29.2,-36.0,-234.2,7.4,-60.5
CCCCCCCn1ccc(=N)cc1,92.8*,46.2,37.3,-26.0,37.5,84.5
COC(=O)Oc1ccc(/C=C/C(=O)OC(C)C)cc1OC(=O)OC,-14.5,-19.2,-62.8,-73.0,7.3,94.0*
C=CCSc1nnc(NC(=O)c2cn(CC)c3nc(C)ccc3c2=O)s1,6.0,5.2,-6.2,-6.6,89.6*,-5.2
SMILES,EBV LMP1 NFkB,TROY NFkB inh,TRPM1 prom inh,Peg3 promoter,TWEAK-Fn14 inh,Shn3 3UTR inh
CCCCOC(=O)/C=C/c1ccc(OC(=O)OC)c(OC(=O)OC)c1,-15.1,-0.4,-19.5,-152.3,20.9,96.2*
CC(=O)c1cccc(OCc2cc(C(=O)NCCC3=CCCCC3)no2)c1,-33.8,-19.2,-80.1,-330.8,-24.5,-36.3
O=c1oc(-c2ccc(Br)cc2)nc2ccccc12,-14.0,-9.3,-2.6,-188.0,29.4,-57.1
CC1CN(C(=O)COC(=O)c2cccc(S(=O)(=O)N3CCc4ccccc43)c2)CC(C)O1 (stereo not drawn),4.9,-4.2,-1.5,-4.1,-2.7,-2.0
CCOc1cccc2cc(C(=O)N3CCc4ccccc43)c(=O)oc12,0.3,2.7,-18.6,-0.6,7.0,0.3
CCN(CC)c1ccc(/C=N/NC(=O)c2cccc(S(=O)(=O)Nc3ccccc3OC)c2)cc1,-11.9,9.7,-19.9,5.6,-2.0,4.1
COc1ccc2cc3cc(C(=O)N4CCN(c5ccccn5)CC4)oc3nc2c1,-6.5,-27.2,6.6,5.1,-3.7,-20.2
CC(Oc1ccc(C#N)cc1)C(=O)N1CC=C(c2ccccc2)CC1 (stereo not drawn),-0.9,20.4,15.9,21.1,26.2,8.5
CCn1c(SCC(=O)N2CCOCC2)nc2c([nH]c3ccccc32)c1=O,-9.8,-3.0,10.2,-6.1,14.0,-11.8
O=C(NCc1ccc(F)c(F)c1)c1cccc2c(-c3cccnc3)coc12,.,28.3,.,-31.5,32.8,42.0
CCN(CC)CCNC(=O)CSc1c2c(nc3cc(Cl)ccc13)CCCC2,8.4,14.8,-22.2,78.2*,7.3,84.4
CN[C@H]1CC[C@@H](c2ccc(Cl)c(Cl)c2)c2ccccc21,-15.7,.,19.7,95.0*,-22.6,1.2
O=C(CCCN1C(=O)S/C(=C\c2ccccc2)C1=O)NNC(=O)c1ccccc1O,?,23.9,71.0*,18.0,34.6,28.2
O=C(O)c1ccc(Nc2nc(-c3ccc([N+](=O)[O-])cc3)nc3ccccc23)cc1,0.0,-23.2,8.5,15.5,17.4,26.4
Cc1oc2c(Cl)c(Cl)c(O)c(CN(C)C)c2c1C(=O)c1ccc(Cl)cc1,17.6,48.4,-10.2,-7.5,75.1*,16.0
CC(C)c1nnc(NC(=O)c2nc(S(=O)(=O)Cc3ccc(F)cc3)ncc2Cl)s1,85.2*,29.5,75.2*,106.1*,99.2*,98.4*
Cc1ccc(NC(=O)CN(C)C(=O)c2cccnc2Nc2cccc(C(F)(F)F)c2)cc1,-2.3,16.9,-4.3,46.9,9.8,18.9
Cc1cc(F)ccc1S(=O)(=O)N1CCCOC1CNC(=O)C(=O)NCCc1ccco1 (stereo not drawn),-0.1,-2.3,.,1.4,13.3,11.1
CCN(CC)C(=O)CSc1nc(-c2ccc(C)cc2)nc2c1COC(C)(C)C2,2.8,58.3*,-21.0,1.9,58.4*,-1.0
